A selection: hits, their analogues and other compounds. The true share with any hit is near 2.3%.
Granule exo inh = lytic granule exocytosis inhibition; actives 0.66% (n = 360,000); TALL-104 LAMP-1 surface exposure, flow cytometry; cells stimulated with thapsigargin and PMA; inhibition, % at 10 µM;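 active = inhibition above about 55%, limit read from the data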
ABHD5-PLIN5 inh = inhibitors of human ABHD5-perilipin-5 interaction | actives 0.78% (n = 360,000) | AID 602281 | Split G. princeps luciferase complementation, luminescence, 4 h | inhibition, % at 4 µM | Q00G26+Q8WTS1;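 active = inhibition above the mean inhibition across every tested compound plus 3 SD, cut at about 22% in these data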;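 also: 0% = DMSO only wells and the 100% control is not disclosed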
Target sequence (Q00G26 whole entry, looked up): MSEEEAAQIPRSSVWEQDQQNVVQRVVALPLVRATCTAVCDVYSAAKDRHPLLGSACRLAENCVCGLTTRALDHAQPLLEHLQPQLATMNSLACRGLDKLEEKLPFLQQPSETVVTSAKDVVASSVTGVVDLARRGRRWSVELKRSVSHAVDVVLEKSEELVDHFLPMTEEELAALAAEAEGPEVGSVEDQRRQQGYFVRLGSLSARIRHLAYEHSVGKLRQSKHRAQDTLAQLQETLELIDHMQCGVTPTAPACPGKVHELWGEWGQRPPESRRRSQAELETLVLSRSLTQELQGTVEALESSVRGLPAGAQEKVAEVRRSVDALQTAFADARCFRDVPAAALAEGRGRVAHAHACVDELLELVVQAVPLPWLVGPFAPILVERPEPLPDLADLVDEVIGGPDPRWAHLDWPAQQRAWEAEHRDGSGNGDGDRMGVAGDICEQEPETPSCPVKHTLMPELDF
Target sequence (Q8WTS1 whole entry, looked up): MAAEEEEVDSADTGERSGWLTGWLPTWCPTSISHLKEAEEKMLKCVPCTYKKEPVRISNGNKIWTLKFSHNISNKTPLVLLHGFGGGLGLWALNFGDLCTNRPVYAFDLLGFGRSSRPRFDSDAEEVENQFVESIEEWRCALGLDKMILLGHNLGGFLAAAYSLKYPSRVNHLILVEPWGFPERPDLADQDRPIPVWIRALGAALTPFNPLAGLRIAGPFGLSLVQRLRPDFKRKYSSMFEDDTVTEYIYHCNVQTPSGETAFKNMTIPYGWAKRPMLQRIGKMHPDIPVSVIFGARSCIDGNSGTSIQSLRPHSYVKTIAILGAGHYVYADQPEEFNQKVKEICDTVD
Beta2AR agonist = agonists of human beta-2 adrenergic receptor inducing internalization. response, % (concentration not given with the values). actives 0.43% (n = 340,000). Am2.2-beta2AR cells, FAP receptor internalization, flow cytometry. P07550. AID 504454;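 active = response above a set limit, near 3 SD of response in nonfluorescent compounds, cut at about 42% in these data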
NTR1 agonist = activates human neurotensin receptor 1; P30989; NTR1-U2OS beta-arrestin-GFP spot imaging, agonist mode; activation, % at 20 µM; actives 0.17% (n = 330,000); AID 493036;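 active = activation at or above 40% of the spot to cytoplasm intensity ratio, with at least 20 cells analyzed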;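 also: 0% = DMSO without peptide and 100% = 100 nM NTR1 peptide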
HTR2A ag = agonists of mouse serotonin 5-HT2A receptor (HTR2A). CHO-K1 mHTR2A beta-arrestin complementation, luminescence; percent of 30 µM serotonin response. activation, % at 7.6 µM. actives 0.66% (n = 360,000). AID 624169;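 active = activation above a run cutoff, the mean activation of all tested compounds plus 3 SD, cut at about 14% in these data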;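 also: 0% = plate median of compound wells and 100% = 30 µM serotonin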
Granule exo CP1 = lytic granule exocytosis inhibition. inhibition, % at 10 µM. TALL-104 cells, LAMP-1 externalization, flow cytometry; stimulated with PMA plus thapsigargin. shares compounds with Granule exo inh. actives 11% (n = 1,500); in the data active = inhibition above about 60%;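 also: 0% = stimulated vehicle wells and 100% = unstimulated wells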
Starred values were filed as active, the others as inactive; nt = not tested or not shown.

SMILES | Granule exo inh | ABHD5-PLIN5 inh | Beta2AR agonist | NTR1 agonist | HTR2A ag | Granule exo CP1
COc1cc(CNC2CCCCCCC2)ccc1OCC(N)=O | -8 | 3 | -1 | 0 | 11 | nt
COc1ccc(COc2ccc3c(C)cc(=O)oc3c2)cc1 | 75* | 7 | 2 | 2 | -2 | -4
O=C(NC1CC1)c1ccc(-c2ccc3nccn3c2)cc1 | 2 | 4 | nt | nt | 3 | nt
CCOc1ccc(-c2cnc(NCc3cccc4ccccc34)n2CCOC)cc1 | 111* | 7 | 13 | 6 | -12 | 1
CCOc1ncccc1C(=O)Nc1cccc(S(=O)(=O)N2CCOCC2)c1 | -11 | -3 | -2 | 5 | 3 | nt
CSc1ncc(Cl)c(C(=O)Nc2cccnc2)n1 | 79* | 7 | -5 | -2 | 7 | -4
CC(/C=C/c1ccccc1F)=N\NC(=O)c1ccccc1 | -4 | 6 | 3 | 2 | 6 | nt
CC1CCN(C(=O)Cn2nnc(-c3ccccc3)n2)CC1 | 58* | -2 | -6 | -1 | 0 | -12
